Measured values taken from ChEMBL document CHEMBL3988442, “University of Dundee, Small-Polar-MMV Screening Library” (2021).
Among all 48,000 compounds or so, about 13,000 (27%) showed an effect of 50% or more. This is one part of the list.

tested on: Wolbachia pipientis; experiment: Anti-Wolbachia Cell-Based Screen; format: functional; parameters: scale not given: in the data most compounds retested in dose-response had high values; conditions: 5 µM

SMILES	Percent Effect [%]
CCN1CCCCC1C(=O)N1CCN(C(=O)OC)CC1 (stereo not drawn)	100.7
Cc1nc[nH]c1CN1CCCC(CNC(=O)c2ccc(N)nc2)C1 (stereo not drawn)	-15.92
O=C1NCCCCC1Sc1nnc(N2CCCC2)n1C1CC1 (stereo not drawn)	5.697
CNc1cc(C2CCCN2Cc2ccccc2OCC(=O)O)ccn1 (stereo not drawn)	-5.445
O=C(O)C1CCN(c2nc3c(-c4ccccc4F)csc3c(=O)[nH]2)CC1	-3.996
O=S(=O)(NCC1CCN(c2ccccn2)CC1)c1ccccc1F	-4.881
CS(=O)(=O)NCC1CCCCN1C(=O)c1ccc(Br)s1 (stereo not drawn)	-1.817
COc1cccc(-c2ccnc3nc(N4CCCCC4)[nH]c(=O)c23)c1	120.5
COC[C@@]12CCC[C@@H]1CN(C(=O)CN(C)C)C2.O=C(O)C(F)(F)F	107.5
CCN1CCO[C@]2(CCC[C@H]2COCc2csc(C)n2)C1.O=C(O)C(F)(F)F.O=C(O)C(F)(F)F	-10.73
O=C(c1cccc(F)c1)N1CCCN(Cc2cscn2)CC1	112.5
Cc1cnc2n(c1=O)C(CC(=O)NCc1cccs1)CS2 (stereo not drawn)	81.1
Cl.O=C(NC1CCCC1)c1ccnc(C2CCNCC2)c1	105.6
O=C(NCc1csc(Cc2ccccc2)n1)C1NCCc2[nH]cnc21 (stereo not drawn)	-10.41
Cc1c(C(=O)NCCC(=O)N2CCCC2)cccc1-c1ccccn1	102.1
Cc1cc(CC(=O)NCC(O)COc2ccc(F)c(F)c2)n[nH]1 (stereo not drawn)	-4.204
Cc1ccc(N2CC3(COCCN(Cc4cnn(C)c4)C3)OCC2=O)s1.O=C(O)C(F)(F)F (stereo not drawn)	-8.814
Cc1noc(C(C)C)c1C(=O)NCCCN1CCC(C)CC1	80.48
COc1cccc(CN2CC[C@H](c3nnc(C)o3)C2)c1	12.81
CC(O)CCn1ccc2[nH]c(=O)c(C#N)cc2c1=O (stereo not drawn)	-44.58
CC(C)CNC(=O)c1cc2c(s1)CCN2S(C)(=O)=O	101.5

SMILES	Percent Effect [%]
Cc1ccc(C2CC(=O)NCc3nc(N)sc32)cc1C (stereo not drawn)	0.1432
N#Cc1cccc(CN2CCn3cc(CNC(=O)C4CCC4)nc3C2)c1	-7.661
Cn1ncc2c(N3CCN(C(=O)c4ccsc4)CC3)ncnc21	110.5
CC(C)CC(=O)NS(=O)(=O)c1ccc(C#N)cc1C(F)(F)F	112.6
O=C(COCC1CC1)N1CCCC(n2cccn2)C1 (stereo not drawn)	4.687
O=C(Cn1cc(-c2ccccc2)ncc1=O)Nc1ccncc1	8.409
Cc1nnc2n1CCN(C(=O)c1cc(Cl)c[nH]1)C2	-1.056
Cc1ccc(C(=O)N(C)Cc2nccn2CC(F)(F)F)cn1	108.9
Cc1nnc(CN2CCCC2c2ccsc2)o1 (stereo not drawn)	42.12
COCCN1CCc2ccccc2NCCC1=O	80.29
O=C(N1CCOCC1)N1CCN(c2ccnc3ccsc23)CC1	30.34
O=C(Cc1cn2ccsc2n1)N1CCOCC(O)(CN2CCCC2)C1 (stereo not drawn)	4.067
COc1cccc(CCCNC(=O)N2CCC(O)(C(F)(F)F)C2)c1 (stereo not drawn)	-22.68
CC(C)c1noc(-c2ccc(N(C)C3CCOCC3)nc2)n1	4.725
N#Cc1c(Cl)nsc1NCC1(c2ccccc2)CCC1	12.51
CC(C)CCNc1nnc(C(C)C)s1	-2.433
CCc1csc(C2CCCN(C(=O)c3ncccn3)C2)n1 (stereo not drawn)	104
O=C(c1cnco1)N1C[C@@H]2CC[C@H](Oc3ccccc3F)[C@@H]2C1	-11.33
COCCCNC(=O)Nc1ccc(F)c(C(N)=O)c1	133.6
COCCN(C)C(=O)Cn1cccc(OC)c1=O	-3.023
CN(CC(=O)N1CCCC1c1cnn(C)c1)c1ccc(Cl)cn1 (stereo not drawn)	7.888

SMILES	Percent Effect [%]
Cn1ccc(C(=O)NCc2cccc(Cn3ccnc3)c2)cc1=O	0.02977
Cc1nc(CN(CCS(C)(=O)=O)C(C)C)cs1	-0.8172
COCCN1CCCC(O)(CN2CCN(c3ncccc3C)CC2)C1=O (stereo not drawn)	-16.41
O=C(c1ccccn1)N1CCC(Nc2cccnn2)CC1	18.78
COCCN(C(=O)c1cc(C)no1)c1ccc(C#N)cc1	-3.36
Cn1ccnc1CN1C(=O)CO[C@H]2CN(Cc3ccccc3O)C[C@H]21	-13.53
O=C(c1cccnc1O)N(Cc1cccs1)CC1CCCO1 (stereo not drawn)	-28.97
CN(C)C(=O)N1CCN(C(=O)c2ccccc2)CC2(CNC(=O)C2)C1 (stereo not drawn)	9.343
COc1ccccc1C(=O)N(C)Cc1ncc(C)c(OC)c1C	-3.019
Cn1cnc2c1CCN(CCCOc1ccc(C#N)cc1)C2	-1.382
CO[C@H]1C[C@@H]2CN(C(=O)c3n[nH]c4c3CCCC4)C[C@@H]2C1	95.28
COc1cc(N2C[C@H]3CN(CC(=O)N(C)C)C(=O)[C@H]3C2)ncn1	-6.391
O=C(N[C@@H]1CN(c2ncccn2)[C@@H]2CCCO[C@@H]21)c1cscn1	-1.481
CC(Cn1cccn1)NC(=O)NCc1ccccn1 (stereo not drawn)	-2.779
c1coc(CNc2nnc(Cc3ccsc3)o2)c1	-2.731
COc1cc(CN(C)C(=O)NCCC2CCCO2)ccc1SC (stereo not drawn)	-4.598
CCc1nnc(CNC2CCN(c3ncnc4c(C)csc34)CC2)s1	6.605
Cc1ccc(C(C(=O)NCCN2CCC(CO)CC2)N(C)C)cc1 (stereo not drawn)	0.4619
CCc1oc(C(=O)N2CC[C@H]3CC[C@@H](C2)N3)cc1CN(CC)CC	112
NC[C@H]1CC[C@H](C(NC(=O)c2cccc(F)c2)c2ccccn2)CC1 (stereo partly drawn)	1.736
Cc1cc(C)n(CC2CCCCN2CCCS(N)(=O)=O)n1 (stereo not drawn)	6.399
